# Assay results: PubChem BioAssay
# Several values for one entry are separate records, joined by “and”; a condition that tells them apart may be missing. Identical values can stand only once. Activity calls are given as the source filed them. Unless noted, how the calls were made is not given here.
# Columns and labels:
# [1] = P. berghei load reduction in hepatocytes – cell-based, HepG2, luciferase luminescence, HepG2 viability, primary screen (AID 624349; in the data active means parasite load remaining mostly below about 12%, no sharp cut-off; inactive means mostly above about 10%;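 further: 100% = mean of DMSO negative control wells on the same plate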); settings: P. berghei liver stage in HepG2, luciferase luminescence, concentration not given here; parasite load remaining: stronger effect = lower value; viability: measured here: HepG2 viability without parasites
# [2] = tested on: Neuropilin-2 / VEGF-C interaction (human); experiment: small molecules blocking Neuropilin-2/VEGF-C interaction – biochemical, microplate binding format, z-score (AID 743281); settings: microplate NRP2/VEGF-C binding assay; stronger effect = lower value
# [3] = Wnt pathway potentiators raising nuclear beta-catenin – imaging, WNT3A-conditioned medium, mouse C2C12, NPC library, primary screen (AID 1117326; in the data active means nuclear beta-catenin stimulation mostly above about 4.2%, no sharp cut-off; inactive means mostly below about 10%); settings: stronger effect = higher value
# [4] = stimulators of insulin release from INS-1E, primary screen, cell-based, 5 mM glucose, NPC library (AID 1117329;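 active means compound raises insulin release from rat beta cells at 5 mM glucose, no numeric limit stated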); settings: rat INS-1E insulin secretion, at 10 µM, stronger effect = higher value
# [5] = growth inhibition of GSK3B-pretreated HCT116 cells – cell-based, CellTiter-Glo, 0.2 to 20 µM (AID 1117336;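 active means compounds lowering colon cancer cell viability after pretreatment blocking the GSK3B kinase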); settings: HCT116 viability after GSK3B inhibitor, at 20 µM, stronger effect = higher value
# [6] = inhibition of endothelial tube formation, primary screen, imaging, VEGF stimulated, CD31 staining, tube area, NPC library (AID 1117340;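 active means compound that reduces growth-factor-driven endothelial tube area in a mixed cell culture, no cutoff stated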); settings: VEGF-stimulated ADSC/ECFC co-culture, at 10 µM, stronger effect = higher value
# [7] = GLP1 release stimulators, primary, NCI-H716, NPC library (AID 1117341;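 active means compound raises GLP1 secretion from the human gut endocrine cells, with no numeric limit stated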); settings: NCI-H716 cells, at 10 µM, stronger effect = higher value
# [8] = HCT116 colon cancer cell growth inhibition, primary screen, CellTiter-Glo luminescence, NPC library (AID 1117342;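 active means compounds that lower survival of HCT116 colon cancer cells in the luminescence readout, no numeric limit stated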); settings: at 20 µM (top of the series)
# [9] = reduced SW480 viability measured with CellTiter-Glo, NPC library, primary (AID 1117343;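 active means compounds that lower viability of the colon cancer cells in the luminescence readout, with no numeric limit stated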); settings: CellTiter-Glo luminescence; at 20 µM (top of the series)
# [10] = NPC library primary testing for decreased DLD-1 cell viability via CellTiter-Glo (AID 1117346;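 active means compounds that lower survival of DLD-1 colon cancer cells in the luminescence readout, no cutoff given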); settings: DLD-1 viability, CellTiter-Glo luminescence; at 20 µM (top of the series)
# [11] = tested on: Hepatitis C virus NS3 helicase; experiment: blockers of NS3h binding to ssDNA – biochemical, fluorescence polarization, LOPAC1280 library, primary screen (AID 687035; in the data active means inhibition above about 37%); settings: Purified HCV NS3 helicase, Cy5-dT15 ssDNA binding fluorescence polarization; stronger effect = higher value; concentration not given here
# [12] = compounds altering Cy5-DNA-NS3h complex signal – biochemical, LOPAC1280, artefact control for HCV NS3 helicase inhibitor project (AID 687037); settings: Cy5-DNA-NS3h complex fluorescence interference counterscreen
# [13] = signal quenchers or enhancers, Cy5 substrate/SSB – biochemical, NIH Clinical Collection, E. coli SSB, artefact control for HCV NS3 helicase inhibitor project (AID 743268); settings: Cy5-oligo bound E. coli SSB, fluorescence interference
# [14] = tested on: Hepatitis C virus NS3 helicase; experiment: blockers of NS3h binding to DNA – biochemical, fluorescence polarization, NIH Clinical Collection, primary screen (AID 743270); settings: NS3 helicase binding to Cy5-dT15 DNA, stronger effect = higher value, concentration not given here
# [15] = biological target: Single-stranded DNA-binding protein (Escherichia coli (strain K12)) (UniProt P0AGE0); experiment: SSB-ssDNA binding inhibitors – biochemical, fluorescence polarization, NIH Clinical Collection, counter-screen for HCV NS3 helicase inhibitor project (AID 743271; in the data active means inhibition above about 28%); settings: E. coli SSB-DNA binding, stronger effect = higher value, concentration not given here
# [16] = compounds distorting NS3 helicase fluorescence signal – biochemical, NIH Clinical Collection, artefact control for HCV NS3 helicase inhibitor project (AID 743272); settings: fluorescence interference counterscreen, HCV NS3 helicase assay; stronger effect = lower value;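 further: HCV NS3 helicase with a Cy5 labelled single stranded DNA probe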
Compound,parasite load remaining [1],viability [1],z-score [2],nuclear beta-catenin stimulation ([3]; at 10 µM),"nuclear beta-catenin stimulation ([3]; stimulation, at 2 µM) [%]",insulin secretion stimulation [4],viability decrease [5],tube area decrease [6],GLP1 secretion stimulation [7],inhibition of viability [8],viability decrease (inhibition) [9],viability decrease (inhibition) [10],inhibition [11],fluorescence ratio (interference) [12],fluorescence ratio [13],inhibition [14],inhibition [15],fluorescence ratio [16]
CCc1c2c(nc3ccc(OC(=O)N4CCC(N5CCCCC5)CC4)cc13)-c1cc3c(c(=O)n1C2)COC(=O)[C@]3(O)CC,136% (inactive) and 106% (inactive),95.2% and 90.6%,-0.00941 (inactive),11.6% (inactive),1.5,-1.1% (inactive),67.4% (active),97.9% (active),24% (active),50.8% (active),21.7% (inactive),8.7% (inactive),–,–,–,–,–,–
Cc1cccc(C)c1OCC(C)N (centres undefined),–,–,–,1.9% (inactive),2.4,4.3% (inactive),3.4% (inactive),-2% (inactive),-4.1% (inactive),5.27% (inactive),-7.7% (inactive),4.3% (inactive),-2% (inactive),1 (inactive),1.06 (inactive),-4.09% (inactive),-4.29% (inactive),1.04 (inactive)
CC(=O)NS(=O)(=O)c1ccc(N)cc1,–,–,–,-0.3% (inactive),-0.1,-1.9% (inactive),-5.2% (inactive),14.5% (inactive),-1.7% (inactive),1.2% (inactive),-3.2% (inactive),-1.3% (inactive),–,–,1.03 (inactive),-5% (inactive),-5.05% (inactive),1.01 (inactive)
CC(C)NCC(O)COc1ccc(COCCOC(C)C)cc1 (centres undefined),–,–,-0.164 (inactive),0.8% (inactive),1.2,1.2% (inactive),6.2% (inactive),-2.7% (inactive),-1.1% (inactive),-3.93% (inactive),0% (inactive),-4.5% (inactive),2% (inactive),1 (inactive),1.04 (inactive),1.19% (inactive),-0.1% (inactive),0.94 (inactive)
Cc1ncc([N+](=O)[O-])n1CC(O)CCl (centres undefined),–,–,-0.43 (inactive),0.8% (inactive),1.1,-1.6% (inactive),-3.65% (inactive),-4.9% (inactive),-0.1% (inactive),0.2% (inactive),-45.6% (inactive),-4.95% (inactive),–,–,0.99 (inactive),5.94% (inactive),0.67% (inactive),0.99 (inactive)
COc1ccc2nc(S(=O)Cc3ncc(C)c(OC)c3C)[nH]c2c1 (centres undefined),–,–,-0.241 (inactive),8.5% (inactive),4.5,0.4% (inactive),13.3% (inactive),29.3% (inactive),1.7% (inactive),-0.23% (inactive),-451% (inactive),-12.7% (inactive),–,–,1.02 (inactive),-1.97% (inactive),-3.54% (inactive),0.98 (inactive)
CN1CCN2c3ccccc3Cc3ccccc3C2C1 (centres undefined),78.7% (inactive) and 106% (inactive) and 104% (inactive),–,–,0.3% (inactive),-0.9,43.4% (active),6.5% (inactive),26.3% (inactive),3.1% (inactive),20.5% (inactive),76% (active),6.6% (inactive),-3% (inactive),0.9 (inactive),–,–,–,–
O=C1CC2(CCCC2)CC(=O)N1CCCCN1CCN(c2ncccn2)CC1,–,–,–,0.7% (inactive),2.6,-0.8% (inactive),20.1% (inactive),-1.5% (inactive),1.7% (inactive),39.4% (inactive),20.4% (inactive),1.7% (inactive),0% (inactive),1 (inactive),–,-6.82% (inactive),1.05% (inactive),1.03 (inactive)
CN1CCCCC1CCN1c2ccccc2Sc2ccc(S(C)=O)cc21 (centres undefined),–,–,0.284 (inactive),2.6% (inactive),3.5,15.2% (inactive),51% (active),16.9% (inactive),12.7% (inactive),36.7% (active),31.7% (inactive),9.3% (inactive),–,–,0.96 (inactive),-2.77% (inactive),-3.18% (inactive),0.95 (inactive)
Cc1nccn1CC1CCc2c(c3ccccc3n2C)C1=O (centres undefined),–,–,-0.188 (inactive),-0.2% (inactive),1.9,-1.6% (inactive),-7% (inactive),1.5% (inactive),-1.9% (inactive),24.8% (inactive),-3.2% (inactive),-8% (inactive),–,–,0.99 (inactive) and 1.12 (inactive),0.4% (inactive) and -4.09% (inactive),3.75% (inactive) and 1.05% (inactive),0.97 (inactive) and 1.02 (inactive)
NS(=O)(=O)c1cc(C(=O)O)c(NCc2ccco2)cc1Cl,–,–,–,0.5% (inactive),1.3,-2% (inactive),-10.1% (inactive),13% (inactive),0.9% (inactive),-10.4% (inactive),-18% (inactive),-1.6% (inactive),–,–,0.95 (inactive),–,–,0.89 (inactive)
